# This is part of a sample that, as a whole, favours compounds with a hit. Of some 79,000 tested, about 15% had one in any assay. Unmarked numbers belong to inactive results. Active and inactive are the calls of the source. Cut-off read from the data, not from the text of the source: active = growth inhibition above about 70%; inactive = the rest.
# Columns and labels:
# [1] = NCI Yeast Anticancer Drug Screen. Data for the rad52 strain (AID 147);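 note: 0% = growth of vehicle-treated control cultures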; settings: S. cerevisiae rad52 mutant growth inhibition, stronger effect = higher value
# In short: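 Compounds are applied to a genetically defined yeast strain lacking normal DNA damage repair, and inhibition of growth is expressed relative to cultures given vehicle only.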
# [2] = NCI Yeast Anticancer Drug Screen. Data for the wt1 strain (AID 149);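 note: 0% = growth of vehicle-treated wt1 cultures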; settings: S. cerevisiae wt1 strain (SPY 50644) growth inhibition, stronger effect = higher value
# In short: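 wt1 yeast, compound-treated; % growth inhibition vs vehicle control.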
# [3] = NCI Yeast Anticancer Drug Screen. Data for the rad50EPP+ strain (AID 151);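 note: 0% = growth of vehicle-treated control cultures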; settings: S. cerevisiae rad50 mutant strain, stronger effect = higher value
# In short: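 Compounds were applied to the rad50EPP+ yeast strain, which bears a defined DNA repair alteration, and growth inhibition was determined relative to vehicle-treated cultures.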
# [4] = NCI Yeast Anticancer Drug Screen. Data for the mgt1 strain (AID 153); settings: S. cerevisiae mgt1 mutant growth inhibition, stronger effect = higher value
# In short: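 Strain: mgt1 yeast, one of a set carrying defined DNA damage repair or cell cycle control alterations. Compound-treated growth compared with vehicle.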
# [5] = NCI Yeast Anticancer Drug Screen. Data for the rad50 strain (AID 155);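 note: 0% = growth of vehicle-only cultures of the same strain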; settings: S. cerevisiae rad50 strain growth inhibition, stronger effect = higher value
# In short: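 Genetically altered yeast (DNA repair pathway); compound treatment; growth inhibition vs vehicle ctrl.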
# [6] = NCI Yeast Anticancer Drug Screen. Data for the mec2-1 strain (AID 157); settings: S. cerevisiae mec2-1 strain, stronger effect = higher value
# In short: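 Strain: mec2-1 (DNA repair/cell cycle alteration). Compound exposure, then growth measured; inhibition expressed relative to vehicle.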
# [7] = NCI Yeast Anticancer Drug Screen. Data for the rad14 strain (AID 159);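 note: 0% = growth of vehicle-treated control cultures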; settings: S. cerevisiae rad14 strain growth inhibition, stronger effect = higher value
# In short: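 Test compounds were applied to a repair-deficient yeast strain. Its growth was then compared with that of cultures given vehicle alone, and inhibition was expressed relative to those controls.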
# [8] = NCI Yeast Anticancer Drug Screen. Data for the sgs1 mgt1 strain (AID 161);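 note: 0% = growth of cultures given vehicle only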; settings: S. cerevisiae sgs1 mgt1 strain, stronger effect = higher value
# In short: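 Read-out: growth inhibition vs vehicle controls. Cells: mutant yeast strain deficient in DNA damage repair.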
# [9] = NCI Yeast Anticancer Drug Screen. Data for the cln2 rad14 strain (AID 165);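 note: 0% = growth equal to vehicle treated cultures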; settings: S. cerevisiae cln2 rad14 strain, stronger effect = higher value
# In short: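 Compounds are applied to the cln2 rad14 yeast strain, and growth is then compared with that of vehicle-treated cultures to give inhibition.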
# [10] = NCI Yeast Anticancer Drug Screen. Data for the bub3 strain (AID 167); settings: S. cerevisiae bub3 mutant strain, stronger effect = higher value
# In short: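 Yeast carrying a defined mutation is treated with each compound, and growth is compared with that of vehicle-exposed cells to give inhibition.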
# [11] = NCI Yeast Anticancer Drug Screen. Data for the mlh1 strain (AID 171);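 note: 0% = growth of vehicle-treated control cultures of the same strain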; settings: S. cerevisiae mlh1 strain growth inhibition, stronger effect = higher value
# In short: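 Growth of the mutant yeast strain after compound exposure, expressed as inhibition relative to vehicle-only controls.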
# [12] = NCI Yeast Anticancer Drug Screen. Data for the sgs1 strain (AID 173);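 note: 0% = growth of vehicle-only control cultures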; settings: S. cerevisiae sgs1 mutant, stronger effect = higher value
# In short: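 Growth of a yeast strain bearing a defined genetic alteration is measured after compound treatment. Inhibition is expressed relative to vehicle-only controls.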
# [13] = NCI Yeast Anticancer Drug Screen. Data for the mlh1 rad18 strain (AID 175); settings: S. cerevisiae mlh1 rad18 strain growth inhibition, stronger effect = higher value
# In short: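 Read-out is yeast growth inhibition, calculated against vehicle-only controls. The compound was applied to a strain engineered with DNA damage repair alterations.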
# [14] = NCI Yeast Anticancer Drug Screen. Data for the rad18 strain (AID 177); settings: S. cerevisiae rad18 mutant growth inhibition, stronger effect = higher value
# In short: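 Growth of the mutant yeast strain after compound exposure, normalised to vehicle-only cultures.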
# [15] = NCI Yeast Anticancer Drug Screen. Data for the CLN2oe strain (AID 163);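 note: 0% = growth of vehicle-only control cultures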; settings: S. cerevisiae CLN2oe strain, stronger effect = higher value
# In short: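 Growth of a genetically modified yeast strain is measured after compound exposure and compared with cultures given vehicle alone.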
# [16] = NCI Yeast Anticancer Drug Screen. Data for the wt2 strain (AID 169);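 note: 0% = growth of vehicle-treated yeast cultures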; settings: S. cerevisiae wt2 strain growth inhibition, stronger effect = higher value
# In short: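 This strain belongs to a panel of yeast strains with defined genetic alterations in DNA damage repair or cell cycle control. Compounds are applied, and growth inhibition is measured against vehicle-treated cultures.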
# [17] = at 5.0 µM (retest, dose inferred, filed as 0.5)
# [18] = at 50.0 µM (retest, dose inferred, filed as 5.0)
structure (smiles),measurement,setting,value
CC(C)/C(Cl)=N\OC(=O)Nc1cccc(Cl)c1,growth inhibition,[1]; at 1.2 µM,-4%
same,growth inhibition,[1]; at 3.7 µM,-7%
same,growth inhibition,[1]; at 11.0 µM,-4%
same,growth inhibition,[1]; at 33.0 µM,-3%
same,growth inhibition,[1]; at 100.0 µM,-2%
same,growth inhibition,[2]; at 1.2 µM,-2%
same,growth inhibition,[2]; at 3.7 µM,0%
same,growth inhibition,[2]; at 11.0 µM,-1%
same,growth inhibition,[2]; at 33.0 µM,-2%
same,growth inhibition,[2]; at 100.0 µM,1%
same,growth inhibition,[3]; at 1.2 µM,-2%
same,growth inhibition,[3]; at 3.7 µM,-2%
same,growth inhibition,[3]; at 11.0 µM,1%
same,growth inhibition,[3]; at 33.0 µM,2%
same,growth inhibition,[3]; at 100.0 µM,0%
same,growth inhibition,[4]; at 1.2 µM,-1%
same,growth inhibition,[4]; at 3.7 µM,-3%
same,growth inhibition,[4]; at 11.0 µM,12%
same,growth inhibition,[4]; at 33.0 µM,-26%
same,growth inhibition,[4]; at 100.0 µM,0%
same,growth inhibition,[5]; at 1.2 µM,-2%
same,growth inhibition,[5]; at 3.7 µM,-5%
same,growth inhibition,[5]; [17],8%
same,growth inhibition,[5]; at 11.0 µM,-26%
same,growth inhibition,[5]; at 33.0 µM,-1%
same,growth inhibition,[5]; [18],47%
same,growth inhibition,[5]; at 50.0 µM,69.5%
same,growth inhibition,[5]; at 100.0 µM,3%
same,growth inhibition,[6]; at 1.2 µM,0%
same,growth inhibition,[6]; at 3.7 µM,0%
same,growth inhibition,[6]; [17],-17%
same,growth inhibition,[6]; at 11.0 µM,2%
same,growth inhibition,[6]; at 33.0 µM,2%
same,growth inhibition,[6]; [18],30%
same,growth inhibition,[6]; at 50.0 µM,87.8% (active)
same,growth inhibition,[6]; at 100.0 µM,1%
same,growth inhibition,[7]; at 1.2 µM,0%
same,growth inhibition,[7]; at 3.7 µM,2%
same,growth inhibition,[7]; at 11.0 µM,0%
same,growth inhibition,[7]; at 33.0 µM,4%
same,growth inhibition,[7]; at 100.0 µM,6%
same,growth inhibition,[8]; [17],-17%
same,growth inhibition,[8]; [18],83% (active)
same,growth inhibition,[8]; at 50.0 µM,85.2% (active)
same,growth inhibition,[9]; [17],-3%
same,growth inhibition,[9]; [18],19%
same,growth inhibition,[9]; at 50.0 µM,72.3% (active)
same,growth inhibition,[10]; at 1.2 µM,1%
same,growth inhibition,[10]; at 3.7 µM,4%
same,growth inhibition,[10]; [17],-29%
same,growth inhibition,[10]; at 11.0 µM,10%
same,growth inhibition,[10]; at 33.0 µM,12%
same,growth inhibition,[10]; [18],88% (active)
same,growth inhibition,[10]; at 50.0 µM,82.3% (active)
same,growth inhibition,[10]; at 100.0 µM,10%
same,growth inhibition,[11]; at 1.2 µM,-1%
same,growth inhibition,[11]; at 3.7 µM,-7%
same,growth inhibition,[11]; at 11.0 µM,0%
same,growth inhibition,[11]; at 33.0 µM,0%
same,growth inhibition,[11]; at 100.0 µM,-2%
same,growth inhibition,[12]; at 1.2 µM,0%
same,growth inhibition,[12]; at 3.7 µM,1%
same,growth inhibition,[12]; at 11.0 µM,2%
same,growth inhibition,[12]; at 33.0 µM,1%
same,growth inhibition,[12]; at 100.0 µM,2%
same,growth inhibition,[13]; [17],-12%
same,growth inhibition,[13]; [18],22%
same,growth inhibition,[13]; at 50.0 µM,77.5% (active)
same,growth inhibition,[14]; at 1.2 µM,-7%
same,growth inhibition,[14]; at 3.7 µM,-8%
same,growth inhibition,[14]; at 11.0 µM,-10%
same,growth inhibition,[14]; at 33.0 µM,-24%
same,growth inhibition,[14]; at 100.0 µM,-1%
Cc1cc(I)ccc1N,growth inhibition,[1]; at 1.2 µM,24%
same,growth inhibition,[1]; at 3.7 µM,4%
same,growth inhibition,[1]; at 11.0 µM,24%
same,growth inhibition,[1]; at 33.0 µM,92% (active)
same,growth inhibition,[1]; at 100.0 µM,87% (active)
same,growth inhibition,[2]; at 1.2 µM,-8%
same,growth inhibition,[2]; at 3.7 µM,2%
same,growth inhibition,[2]; at 11.0 µM,-8%
same,growth inhibition,[2]; at 33.0 µM,86% (active)
same,growth inhibition,[2]; at 100.0 µM,91% (active)
same,growth inhibition,[3]; at 1.2 µM,-24%
same,growth inhibition,[3]; at 3.7 µM,-11%
same,growth inhibition,[3]; at 11.0 µM,-8%
same,growth inhibition,[3]; at 33.0 µM,20%
same,growth inhibition,[3]; at 100.0 µM,74% (active)
same,growth inhibition,[4]; at 1.2 µM,36%
same,growth inhibition,[4]; at 3.7 µM,5%
same,growth inhibition,[4]; at 11.0 µM,28%
same,growth inhibition,[4]; at 33.0 µM,93% (active)
same,growth inhibition,[4]; at 100.0 µM,85% (active)
same,growth inhibition,[5]; at 1.2 µM,-31%
same,growth inhibition,[5]; at 3.7 µM,-13%
same,growth inhibition,[5]; [17],50%
same,growth inhibition,[5]; at 11.0 µM,-13%
same,growth inhibition,[5]; at 33.0 µM,91% (active)
same,growth inhibition,[5]; [18],79% (active)
same,growth inhibition,[5]; at 50.0 µM,85.6% (active)
same,growth inhibition,[5]; at 100.0 µM,93% (active)
same,growth inhibition,[6]; at 1.2 µM,-3%
same,growth inhibition,[6]; at 3.7 µM,4%
same,growth inhibition,[6]; [17],51%
same,growth inhibition,[6]; at 11.0 µM,-2%
same,growth inhibition,[6]; at 33.0 µM,87% (active)
same,growth inhibition,[6]; [18],87% (active)
same,growth inhibition,[6]; at 50.0 µM,88.2% (active)
same,growth inhibition,[6]; at 100.0 µM,92% (active)
same,growth inhibition,[7]; at 1.2 µM,1%
same,growth inhibition,[7]; at 3.7 µM,-15%
same,growth inhibition,[7]; at 11.0 µM,-1%
same,growth inhibition,[7]; at 33.0 µM,93% (active)
same,growth inhibition,[7]; at 100.0 µM,92% (active)
same,growth inhibition,[8]; [17],-1%
same,growth inhibition,[8]; [18],92% (active)
same,growth inhibition,[8]; at 50.0 µM,89.3% (active)
same,growth inhibition,[15]; at 1.2 µM,-10%
same,growth inhibition,[15]; at 3.7 µM,-15%
same,growth inhibition,[15]; at 11.0 µM,-3%
same,growth inhibition,[15]; at 33.0 µM,79% (active)
same,growth inhibition,[15]; at 100.0 µM,86% (active)
same,growth inhibition,[10]; at 1.2 µM,1%
same,growth inhibition,[10]; at 3.7 µM,-7%
same,growth inhibition,[10]; [17],27%
same,growth inhibition,[10]; at 11.0 µM,11%
same,growth inhibition,[10]; at 33.0 µM,90% (active)
same,growth inhibition,[10]; [18],90% (active)
same,growth inhibition,[10]; at 50.0 µM,86.8% (active)
same,growth inhibition,[10]; at 100.0 µM,94% (active)
same,growth inhibition,[16]; at 1.2 µM,-28%
same,growth inhibition,[16]; at 3.7 µM,-10%
same,growth inhibition,[16]; at 11.0 µM,-13%
same,growth inhibition,[16]; at 33.0 µM,88% (active)
same,growth inhibition,[16]; at 100.0 µM,94% (active)
same,growth inhibition,[11]; at 1.2 µM,25%
same,growth inhibition,[11]; at 3.7 µM,13%
same,growth inhibition,[11]; at 11.0 µM,10%
same,growth inhibition,[11]; at 33.0 µM,89% (active)
same,growth inhibition,[11]; at 100.0 µM,92% (active)
same,growth inhibition,[12]; at 1.2 µM,19%
same,growth inhibition,[12]; at 3.7 µM,5%
same,growth inhibition,[12]; at 11.0 µM,4%
same,growth inhibition,[12]; at 33.0 µM,90% (active)
same,growth inhibition,[12]; at 100.0 µM,91% (active)
same,growth inhibition,[13]; [17],41%
same,growth inhibition,[13]; [18],73% (active)
same,growth inhibition,[13]; at 50.0 µM,85.6% (active)
same,growth inhibition,[14]; at 1.2 µM,-18%
same,growth inhibition,[14]; at 3.7 µM,-4%
same,growth inhibition,[14]; at 11.0 µM,-15%
same,growth inhibition,[14]; at 33.0 µM,85% (active)
same,growth inhibition,[14]; at 100.0 µM,87% (active)
